The sample as a whole holds a higher share of hits than the screen did.
Dicer processing = human Dicer pre-microRNA cleavage inhibition; cat-ELCCA pre-miR-21 Dicer processing, chemiluminescence; stronger effect = higher value; z-score at 25 µM; actives 6% (n = 47,000); AID 1347074; in the data active means z-score above about 3, passing the limit was not always enough;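 further: plate controls were vehicle for no effect and no enzyme for full effect; higher signal means more uncleaved substrate so more Dicer inhibition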
Target sequence (Q9UPY3 whole entry, looked up): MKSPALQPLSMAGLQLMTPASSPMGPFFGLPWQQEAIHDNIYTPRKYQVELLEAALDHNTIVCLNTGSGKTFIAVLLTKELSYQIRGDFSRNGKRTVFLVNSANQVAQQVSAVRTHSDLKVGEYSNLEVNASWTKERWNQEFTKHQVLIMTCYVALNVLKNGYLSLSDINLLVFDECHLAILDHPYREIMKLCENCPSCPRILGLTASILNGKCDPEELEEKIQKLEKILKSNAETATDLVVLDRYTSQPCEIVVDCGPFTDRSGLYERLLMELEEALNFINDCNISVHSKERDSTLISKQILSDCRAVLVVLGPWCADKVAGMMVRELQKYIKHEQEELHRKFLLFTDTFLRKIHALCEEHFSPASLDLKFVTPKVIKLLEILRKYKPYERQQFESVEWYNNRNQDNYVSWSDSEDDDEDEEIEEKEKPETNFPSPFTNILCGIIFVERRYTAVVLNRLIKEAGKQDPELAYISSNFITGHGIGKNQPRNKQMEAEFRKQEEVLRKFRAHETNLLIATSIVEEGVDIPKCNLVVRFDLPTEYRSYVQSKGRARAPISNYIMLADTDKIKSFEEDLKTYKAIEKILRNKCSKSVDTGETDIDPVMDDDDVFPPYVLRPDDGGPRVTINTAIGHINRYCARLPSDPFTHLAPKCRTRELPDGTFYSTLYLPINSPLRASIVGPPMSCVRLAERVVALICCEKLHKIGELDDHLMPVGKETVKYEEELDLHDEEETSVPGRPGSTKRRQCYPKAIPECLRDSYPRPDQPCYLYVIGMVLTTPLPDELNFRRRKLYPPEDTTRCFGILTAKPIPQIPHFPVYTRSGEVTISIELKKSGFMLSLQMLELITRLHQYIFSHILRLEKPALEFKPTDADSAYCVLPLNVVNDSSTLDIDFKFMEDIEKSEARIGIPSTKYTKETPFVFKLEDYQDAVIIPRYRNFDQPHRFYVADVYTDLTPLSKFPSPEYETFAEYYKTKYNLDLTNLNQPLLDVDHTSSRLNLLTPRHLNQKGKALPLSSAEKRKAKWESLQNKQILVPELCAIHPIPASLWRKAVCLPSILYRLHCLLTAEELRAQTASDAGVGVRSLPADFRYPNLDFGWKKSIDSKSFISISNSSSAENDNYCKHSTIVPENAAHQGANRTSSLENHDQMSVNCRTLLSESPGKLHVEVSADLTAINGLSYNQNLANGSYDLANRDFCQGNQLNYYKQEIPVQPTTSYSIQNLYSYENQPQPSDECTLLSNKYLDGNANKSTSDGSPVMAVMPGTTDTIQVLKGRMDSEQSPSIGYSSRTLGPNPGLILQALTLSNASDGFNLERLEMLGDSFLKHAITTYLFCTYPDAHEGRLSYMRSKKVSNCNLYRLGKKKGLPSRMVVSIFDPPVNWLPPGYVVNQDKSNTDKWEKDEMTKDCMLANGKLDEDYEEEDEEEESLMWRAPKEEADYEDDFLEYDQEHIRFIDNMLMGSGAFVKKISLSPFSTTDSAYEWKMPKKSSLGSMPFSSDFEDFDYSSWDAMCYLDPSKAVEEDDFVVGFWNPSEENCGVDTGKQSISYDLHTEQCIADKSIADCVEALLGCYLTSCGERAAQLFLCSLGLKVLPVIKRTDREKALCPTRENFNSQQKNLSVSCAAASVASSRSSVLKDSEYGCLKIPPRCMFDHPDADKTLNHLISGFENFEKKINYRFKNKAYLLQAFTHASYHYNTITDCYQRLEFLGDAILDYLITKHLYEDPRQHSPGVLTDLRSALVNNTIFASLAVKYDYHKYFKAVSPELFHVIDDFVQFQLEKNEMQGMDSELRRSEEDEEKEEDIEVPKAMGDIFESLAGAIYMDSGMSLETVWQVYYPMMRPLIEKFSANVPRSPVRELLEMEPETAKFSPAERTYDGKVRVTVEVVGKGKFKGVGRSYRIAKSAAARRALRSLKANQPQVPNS
* hit, by the source's call.

What do the screens show for `CCOC(=O)C(=CNc1nc2ccc(F)cc2s1)C(=O)OCC`?
Dicer processing: 0.63

What do the screens show for `CCOC(=O)C(=CNNS(=O)(=O)c1cc(C(F)(F)F)cc(C(F)(F)F)c1)C(=O)OCC`?
Dicer processing: -0.88

How did COc1cccc(N2C(=O)C3C(C2=O)C2(C)c4ccccc4C3(C)c3ccccc32)c1 (stereo not given) do in these assays?
Dicer processing: 0.96

How did c1csc(CNc2nc3ccccc3n2CCN2CCCCC2)c1 do in these assays?
Dicer processing: -0.42

Results for COc1cccc(NC(=S)C(C#N)C(=O)N2CCCC2)c1 (stereo not given) ?
Dicer processing: -1.64

What do the screens show for `CCOc1cc(C2N=C(N)Nc3nc4ccccc4n32)ccc1O` (stereo not given)?
Dicer processing: 2.39

How did Cc1cc(C)nc(N2N=C(CSc3ccc(Cl)cc3)CC2=O)n1 do in these assays?
Dicer processing: -0.85

Results for COc1ccc(N=C(NO)c2ccccc2)cc1Cl ?
Dicer processing: 3.11*

What do the screens show for `N[C@@H](Cc1ccc([N+](=O)[O-])cc1)C(=O)O`?
Dicer processing: -0.81

How did COc1ccc(N2C(=O)C3C4c5ccccc5C(c5ccccc54)C3C2=O)cc1 (stereo not given) do in these assays?
Dicer processing: 1.49

How did Cn1c(=O)c2c(ncn2CC(=O)NCc2ccncc2)n(C)c1=O do in these assays?
Dicer processing: 1.7

How did CCCc1cc(=O)[nH]c(/N=C(\N)Nc2cc(Cl)cc(Cl)c2)n1 do in these assays?
Dicer processing: 1.71

Results for O=C1c2ccccc2C(=O)N1c1snnc1-c1ccc(C(F)(F)F)cc1 ?
Dicer processing: -0.62

How did O=C(NC1CCCC1)c1cc2n(n1)C(C(F)(F)F)CC(c1ccc(Br)cc1)N2 (stereo not given) do in these assays?
Dicer processing: 4.42*

How did O=C(CSc1ncnc2sc3c(c12)CCCC3)NCc1ccco1 do in these assays?
Dicer processing: 0.55

Results for CCOC(=O)CNC(=O)c1ccc(Cl)cc1 ?
Dicer processing: -0.21

Results for Cc1ccc(Cl)cc1N1C(=O)CCC(C)(C)C1=O ?
Dicer processing: 3.29*

Results for CC(C)CCn1c(N2CCCCC2)nc2c1c(=O)[nH]c(=O)n2C ?
Dicer processing: -1.35

How did CCOC(=O)c1c(NC(=O)CN(CC)C2CCCCC2)sc2c1CCCC2 do in these assays?
Dicer processing: 2.8

How did O=[N+]([O-])c1cccc(Cl)c1Oc1ccccc1 do in these assays?
Dicer processing: 0.2

What do the screens show for `CCOC(=O)c1c(C)n(C)c2ccc(OCC(O)CNC(C)(C)C)cc12` (stereo not given)?
Dicer processing: 1.26

Results for Fc1ccc(-n2nnnc2-c2cnn(-c3ccccc3Cl)c2C(F)(F)F)cc1 ?
Dicer processing: -1.58

How did N#Cc1ncc(C(F)(F)F)cc1Oc1ccc(Cl)cc1 do in these assays?
Dicer processing: 1.47

How did CCOC(=O)c1c(NC(=O)c2cc3ccccc3c(=O)o2)sc(C)c1C do in these assays?
Dicer processing: 0

Results for CN(C)c1ccc(/C=C(\C#N)S(=O)(=O)c2cccs2)cc1 ?
Dicer processing: 2.12

How did O=C1C2C3c4ccccc4C(CO)(c4ccccc43)C2C(=O)N1c1ccc(F)cc1 (stereo not given) do in these assays?
Dicer processing: 4.87*

What do the screens show for `CC(NC(=O)OC(C)(C)C)C(=O)NCc1ccccc1` (stereo not given)?
Dicer processing: -0.32

How did COC(=O)C1=C(C)NC2=C(C(=O)CCC2)C1c1cccc(Br)c1 (stereo not given) do in these assays?
Dicer processing: -0.4

What do the screens show for `Cc1ccc(C(=O)/C(C#N)=C/c2cc(C(=O)c3ccc(Cl)cc3)cn2C)cc1`?
Dicer processing: -0.48

Results for Cn1c(SCC(=O)N/N=C/c2ccc(OCc3ccccc3)cc2)nnc1-c1ccccc1 ?
Dicer processing: -0.56

Results for Clc1ccc(-c2nc3ccccc3[nH]2)cc1 ?
Dicer processing: -1.46

What do the screens show for `O=c1c(N2CCN(S(=O)(=O)c3ccccc3)CC2)coc2ccccc12`?
Dicer processing: 0.15

How did CCOc1ccc2nc(NC(=O)Nc3ccc(F)cc3)sc2c1 do in these assays?
Dicer processing: -1.27

How did O=C(Nc1nn[nH]n1)C1(c2ccccc2)CCCC1 do in these assays?
Dicer processing: 0.29

What do the screens show for `Cn1c(=O)n(Cc2ccccc2Br)c2ccccc21`?
Dicer processing: 2.54

How did COc1ccc2ncc(-c3ccc(Cl)c(C)c3)nc2c1 do in these assays?
Dicer processing: -0.59

What do the screens show for `CCCS(=O)(=O)c1c(S(=O)(=O)CCC)c2ccc(C(N)=O)cn2c1C(=O)c1ccc(C)cc1`?
Dicer processing: 0.19

What do the screens show for `COc1ccccc1N1CCN(S(=O)(=O)c2ccccc2)CC1`?
Dicer processing: 0.58

Results for CCCOC(=O)C1C2C=CC3(CN(Cc4ccc(C)cc4)C(=O)C13)O2 (stereo not given) ?
Dicer processing: -1.22

How did Cn1c(=O)c(I)c(O)c2ccccc21 do in these assays?
Dicer processing: 5.27*

Results for COc1ccc(C2C3=C(CCCC3=O)N=C3c4ccccc4C(=O)C32)cc1 (stereo not given) ?
Dicer processing: 8.65*

Results for Cc1ccc(-c2nc3ncccc3o2)cc1N ?
Dicer processing: -0.93

Results for Cc1c(NC(=O)COC(=O)CN2C(=O)C(=O)c3ccccc32)c(=O)n(-c2ccccc2)n1C ?
Dicer processing: 3.78*

Results for C=CCn1c(SCc2ccc(F)cc2)nc2sc3c(c2c1=O)CCC(C)C3 (stereo not given) ?
Dicer processing: -0.22

Results for Clc1ccc(N=Cc2c(-c3ccccc3)nc3n2CCS3)cc1 ?
Dicer processing: 3.87*

What do the screens show for `O=C(CSc1ncn[nH]1)Nc1ncccn1`?
Dicer processing: 0.99

How did COc1ccc(-c2cnc(NCc3ccc(SC)cc3)n2C)cc1 do in these assays?
Dicer processing: -0.61

How did COC(=O)C1=C(C)Nc2nc3ccccc3n2C1c1cccc(C)c1 (stereo not given) do in these assays?
Dicer processing: 1

Results for Cc1ccnc(NC(c2cc(C)ccc2O)c2ccc3cccnc3c2O)c1 (stereo not given) ?
Dicer processing: 10.6*

Results for O=C1c2cccnc2C(=O)N1c1ccc(F)cc1 ?
Dicer processing: 1.67

Results for Cc1cc(C(F)(F)F)n2nc(C)c(C#N)c2n1 ?
Dicer processing: 0.55

How did N#CC(=C1SCCS1)S(=O)(=O)c1ccc(Cl)cc1 do in these assays?
Dicer processing: -0.22

Results for CCOC(=O)c1cnn(-c2ccccc2)c1NC(=O)Nc1ccccc1 ?
Dicer processing: 4.13*

Results for O=C(COC(=O)c1ccccc1Cl)c1ccc(Br)cc1 ?
Dicer processing: -0.43

Results for Cc1onc(-c2c(Cl)cccc2Cl)c1NC(=O)N=S(C)(=O)c1ccccc1 (stereo not given) ?
Dicer processing: -1.48

What do the screens show for `Cc1ccc(C(=O)N(c2ccccc2)C(C)C2CC2)cc1` (stereo not given)?
Dicer processing: -0.9

Results for Oc1ccccc1Nc1nc(-c2cccnc2)nc2ccccc12 ?
Dicer processing: 11.2*

What do the screens show for `O=C1NC(c2cc(Br)cs2)Nc2ccccc21` (stereo not given)?
Dicer processing: -0.25

Results for COc1ccc(-c2nc3ccccc3o2)cc1N ?
Dicer processing: 4.34*

Results for O=S(=O)(Nc1ncccn1)c1ccc(C(F)(F)F)cc1Cl ?
Dicer processing: 3.02*
